Reference: PubChem BioAssay (NCI)
This is part of a sample that, as a whole, favours compounds with a hit. Of some 79,000 tested, about 15% had one in any assay. Active and inactive are the calls of the source. Cut-off read from the data, not from the text of the source: active = growth inhibition above about 70%; inactive = the rest.

Assays:
[1] = NCI Yeast Anticancer Drug Screen. Data for the rad52 strain (AID 147);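 note: 0% = growth of vehicle-treated control cultures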; conditions: S. cerevisiae rad52 mutant growth inhibition, stronger effect = higher value
In short: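 Growth of repair-deficient yeast cells was compared between compound-treated and vehicle-treated cultures to give percent inhibition.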

[2] = NCI Yeast Anticancer Drug Screen. Data for the wt1 strain (AID 149);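 note: 0% = growth of vehicle-treated wt1 cultures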; conditions: S. cerevisiae wt1 strain (SPY 50644) growth inhibition, stronger effect = higher value
In short: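 wt1 strain grown with compound or vehicle; inhibition taken from the growth difference.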

[3] = NCI Yeast Anticancer Drug Screen. Data for the rad50EPP+ strain (AID 151);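 note: 0% = growth of vehicle-treated control cultures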; conditions: S. cerevisiae rad50 mutant strain, stronger effect = higher value
In short: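 Measured: growth inhibition of rad50EPP+ yeast. Reference: vehicle-treated controls. Screen uses strains with defined genetic alterations in DNA damage repair or cell cycle control.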

[4] = NCI Yeast Anticancer Drug Screen. Data for the mgt1 strain (AID 153); conditions: S. cerevisiae mgt1 mutant growth inhibition, stronger effect = higher value
In short: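 Compounds were applied to mgt1 mutant yeast, and growth was then compared against vehicle-treated control cultures to give percent inhibition.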

[5] = NCI Yeast Anticancer Drug Screen. Data for the rad50 strain (AID 155);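 note: 0% = growth of vehicle-only cultures of the same strain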; conditions: S. cerevisiae rad50 strain growth inhibition, stronger effect = higher value
In short: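 DNA repair mutant yeast, compound exposure, growth read-out; inhibition is taken relative to vehicle.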

[6] = NCI Yeast Anticancer Drug Screen. Data for the mec2-1 strain (AID 157); conditions: S. cerevisiae mec2-1 strain, stronger effect = higher value
In short: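 Compounds were applied to mec2-1 yeast cells. Their growth was then compared with that of vehicle-treated cultures to give growth inhibition.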

[7] = NCI Yeast Anticancer Drug Screen. Data for the rad14 strain (AID 159);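 note: 0% = growth of vehicle-treated control cultures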; conditions: S. cerevisiae rad14 strain growth inhibition, stronger effect = higher value
In short: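 DNA repair-defective yeast, compound-exposed; % growth inhibition derived by comparison with vehicle-treated controls.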

[8] = NCI Yeast Anticancer Drug Screen. Data for the sgs1 mgt1 strain (AID 161);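 note: 0% = growth of cultures given vehicle only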; conditions: S. cerevisiae sgs1 mgt1 strain, stronger effect = higher value
In short: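 Percent growth inhibition was derived by comparing compound-exposed mutant yeast with vehicle-exposed cultures. The strain carries alterations in DNA damage repair.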

[9] = NCI Yeast Anticancer Drug Screen. Data for the cln2 rad14 strain (AID 165);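 note: 0% = growth equal to vehicle treated cultures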; conditions: S. cerevisiae cln2 rad14 strain, stronger effect = higher value
In short: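 Strain: cln2 rad14 yeast, altered in cell cycle control and DNA damage repair. Read-out: growth inhibition vs vehicle.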

[10] = NCI Yeast Anticancer Drug Screen. Data for the bub3 strain (AID 167); conditions: S. cerevisiae bub3 mutant strain, stronger effect = higher value
In short: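 In this screen, a yeast mutant lacking normal mitotic checkpoint function is challenged with compound. Relative growth versus vehicle gives the inhibition value.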

[11] = NCI Yeast Anticancer Drug Screen. Data for the wt2 strain (AID 169);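 note: 0% = growth of vehicle-treated yeast cultures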; conditions: S. cerevisiae wt2 strain growth inhibition, stronger effect = higher value
In short: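 Growth of compound-treated yeast is measured and expressed as inhibition relative to vehicle-only controls.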

[12] = NCI Yeast Anticancer Drug Screen. Data for the mlh1 strain (AID 171);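 note: 0% = growth of vehicle-treated control cultures of the same strain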; conditions: S. cerevisiae mlh1 strain growth inhibition, stronger effect = higher value
In short: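 Test agents were incubated with yeast bearing a defined DNA damage repair or cell cycle control alteration; values are growth inhibition normalised to vehicle-treated cultures.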

[13] = NCI Yeast Anticancer Drug Screen. Data for the sgs1 strain (AID 173);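 note: 0% = growth of vehicle-only control cultures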; conditions: S. cerevisiae sgs1 mutant, stronger effect = higher value
In short: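 Strain with an altered DNA repair or cell cycle pathway exposed to compound. Growth then measured. Value = inhibition versus vehicle control.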

[14] = NCI Yeast Anticancer Drug Screen. Data for the mlh1 rad18 strain (AID 175); conditions: S. cerevisiae mlh1 rad18 strain growth inhibition, stronger effect = higher value
In short: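 A repair-deficient yeast strain is exposed to test compound, and growth is scored relative to vehicle-treated controls.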

[15] = NCI Yeast Anticancer Drug Screen. Data for the rad18 strain (AID 177); conditions: S. cerevisiae rad18 mutant growth inhibition, stronger effect = higher value
In short: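 DNA-repair-defective yeast; compound treatment; growth inhibition scored against vehicle.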

[16] = NCI Yeast Anticancer Drug Screen. Data for the CLN2oe strain (AID 163);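 note: 0% = growth of vehicle-only control cultures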; conditions: S. cerevisiae CLN2oe strain, stronger effect = higher value
In short: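 Cells of an engineered yeast line with disturbed cell-cycle regulation are treated with compound. Inhibition of growth is then calculated relative to the vehicle-treated reference.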

[17] = at 5.0 µM (retest, dose inferred, filed as 0.5)
[18] = at 50.0 µM (retest, dose inferred, filed as 5.0)

Measured: growth inhibition

COc1cc(C2C3=C(COC3=O)Oc3cc4c(cc32)OCO4)cc(OC)c1O (stereo unspecified)
inactive: [2]; at 1.2 µM 1% | [2]; at 3.7 µM 2% | [2]; at 11.0 µM 3% | [2]; at 33.0 µM 6% | [2]; at 100.0 µM 8% | [3]; at 1.2 µM -2% | [3]; at 3.7 µM 0% | [3]; at 11.0 µM 1% | [3]; at 33.0 µM -3% | [3]; at 100.0 µM 0% | [4]; at 1.2 µM 0% | [4]; at 3.7 µM -2% | [4]; at 11.0 µM 15% | [4]; at 33.0 µM -2% | [4]; at 100.0 µM 7% | [5]; [17] 14% | [6]; at 1.2 µM 12% | [6]; at 3.7 µM 7% | [6]; [17] -24% | [6]; at 11.0 µM 18% | [6]; at 33.0 µM 25% | [6]; [18] 39% | [6]; at 50.0 µM 59.1% | [6]; at 100.0 µM 29% | [7]; at 1.2 µM 5% | [7]; at 3.7 µM 5% | [7]; at 11.0 µM 16% | [7]; at 33.0 µM 12% | [7]; at 100.0 µM 15% | [8]; [17] -3% | [8]; [18] 47% | [8]; at 50.0 µM 36.7% | [9]; [17] 8% | [9]; [18] 51% | [9]; at 50.0 µM 55.1% | [10]; at 1.2 µM 1% | [10]; at 3.7 µM -1% | [10]; [17] -18% | [10]; at 11.0 µM 14% | [10]; at 33.0 µM 10% | [10]; [18] 9% | [10]; at 50.0 µM 23.3% | [10]; at 100.0 µM 13% | [11]; at 1.2 µM 2% | [11]; at 3.7 µM 1% | [11]; at 11.0 µM 5% | [11]; at 33.0 µM 6% | [11]; at 100.0 µM 8% | [12]; at 1.2 µM 3% | [12]; at 3.7 µM 0% | [12]; at 11.0 µM 8% | [12]; at 33.0 µM 10% | [12]; at 100.0 µM 10% | [13]; at 1.2 µM 13% | [13]; at 3.7 µM 10% | [13]; at 11.0 µM 22% | [13]; at 33.0 µM 26% | [13]; at 100.0 µM 28% | [14]; [17] -10% | [14]; [18] 58% | [15]; at 1.2 µM 11% | [15]; at 3.7 µM 11% | [15]; at 11.0 µM 19% | [15]; at 33.0 µM 9% | [15]; at 100.0 µM 24%
active: [1]; at 1.2 µM 90% | [1]; at 3.7 µM 86% | [1]; at 11.0 µM 93% | [1]; at 33.0 µM 93% | [1]; at 100.0 µM 94% | [5]; at 1.2 µM 88% | [5]; at 3.7 µM 88% | [5]; at 11.0 µM 92% | [5]; at 33.0 µM 92% | [5]; [18] 97% | [5]; at 50.0 µM 70% | [5]; at 100.0 µM 93% | [14]; at 50.0 µM 72.7%

O=C1CC(C(O)(C(F)(F)F)C(F)(F)Cl)CCC1C(O)(C(F)(F)F)C(F)(F)Cl (stereo unspecified)
active: [1]; at 11.0 µM 72% | [1]; at 33.0 µM 93% | [1]; at 100.0 µM 97% | [2]; at 33.0 µM 91% | [2]; at 100.0 µM 97% | [4]; at 11.0 µM 87% | [4]; at 33.0 µM 94% | [4]; at 100.0 µM 97% | [5]; at 33.0 µM 91% | [5]; [18] 96% | [5]; at 50.0 µM 99.1% | [5]; at 100.0 µM 97% | [6]; at 11.0 µM 84% | [6]; at 33.0 µM 96% | [6]; [18] 96% | [6]; at 50.0 µM 99.5% | [6]; at 100.0 µM 98% | [8]; [18] 96% | [8]; at 50.0 µM 99.5% | [16]; at 1.2 µM 75% | [16]; at 3.7 µM 77% | [16]; at 11.0 µM 89% | [16]; at 33.0 µM 95% | [16]; at 100.0 µM 95% | [9]; [18] 96% | [9]; at 50.0 µM 99.2% | [10]; at 11.0 µM 76% | [10]; at 33.0 µM 95% | [10]; [18] 97% | [10]; at 50.0 µM 99.4% | [10]; at 100.0 µM 97% | [11]; at 11.0 µM 84% | [11]; at 33.0 µM 93% | [11]; at 100.0 µM 98% | [12]; at 33.0 µM 92% | [12]; at 100.0 µM 98% | [13]; at 11.0 µM 80% | [13]; at 33.0 µM 96% | [13]; at 100.0 µM 98% | [14]; [18] 97% | [14]; at 50.0 µM 99% | [15]; at 11.0 µM 76% | [15]; at 33.0 µM 94% | [15]; at 100.0 µM 97%
inactive: [1]; at 1.2 µM 54% | [1]; at 3.7 µM 46% | [2]; at 1.2 µM 32% | [2]; at 3.7 µM 44% | [2]; at 11.0 µM 68% | [3]; at 1.2 µM 12% | [3]; at 3.7 µM 24% | [3]; at 11.0 µM 38% | [3]; at 33.0 µM 46% | [3]; at 100.0 µM 41% | [4]; at 1.2 µM 60% | [4]; at 3.7 µM 65% | [5]; at 1.2 µM 45% | [5]; at 3.7 µM 33% | [5]; [17] 29% | [5]; at 11.0 µM 57% | [6]; at 1.2 µM 67% | [6]; at 3.7 µM 56% | [6]; [17] 35% | [8]; [17] 49% | [9]; [17] 44% | [10]; at 1.2 µM 60% | [10]; at 3.7 µM 45% | [10]; [17] 2% | [11]; at 1.2 µM 51% | [11]; at 3.7 µM 55% | [12]; at 1.2 µM 52% | [12]; at 3.7 µM 46% | [12]; at 11.0 µM 67% | [13]; at 1.2 µM 61% | [13]; at 3.7 µM 62% | [14]; [17] 42% | [15]; at 1.2 µM 42% | [15]; at 3.7 µM 45%
